Test [1] has as its system PRMT1 (protein arginine N-methyltransferase 1). Kind of test: PRMT1 binders on small-molecule microarrays, primary screen, biochemical, small-molecule microarray, 635 nm fluorescence (AID 1088).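 Further: binding of Prmt1 protein to compounds spotted on small-molecule microarray slides.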 Particulars: small-molecule microarray binding, higher = more signal.
A short description of test [2]: yeast growth modulation, basal conditions, primary screen, YJM789 clinical isolate, OD600, 24 h (AID 1089).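 Further: growth of clinical yeast isolate S. cerevisiae YJM 789 seeded 1000 cells per well; test concentration not given here.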 The settings on record: S. cerevisiae YJM789 growth, higher = more signal, called active from +8 up or from −8 down.
A short description of test [3]: fission yeast growth modulation, primary screen, strain 972, OD600, 24 h, no modulator (AID 1090).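 Further: basal condition with compound alone and no growth modifier present; test concentration not given here.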 The settings on record: S. pombe 972 growth, higher = more signal, called active from +8 up or from −8 down.
The nature of test [4]: S. cerevisiae growth modulation with rapamycin, primary screen, strain BY4716, OD600, 96 h (AID 1091). Further: test concentration not given here. Particulars: higher = more signal, called active from +8 up or from −8 down.
Test [5] deals with Torsin-1A-interacting protein 2 (Homo sapiens) (UniProt Q8NFQ8). Briefly: LULL1 binders on small-molecule microarray, primary screen, cell lysate, human LULL1 lysate, 635/667 nm fluorescence (AID 1092).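 Further: probe is lysate of COS7 cells overexpressing human LULL1; score merges per-feature 667 nm fluorescence with signal-to-noise.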 Particulars: hLULL1 lysate binding, 635 nm fluorescence, higher = more signal.
Test [6] in a line: E. coli growth modulation, two-sided OD650, primary screen, E. coli filamentation project, strain DRC41, 24 h (AID 1093).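 Further: MC1000 strain lacking acrAB efflux and sulA so SOS filamentation is blocked; test concentration not given here.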 Particulars: OD650, 24 h, higher = more signal, called active from +8 up or from −8 down.
Test [7] is described as follows: small-molecule microarray binders of probe aLefty2, primary screen, biochemical, biotinylated probe, 635/667 nm fluorescence (AID 1094).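 Further: score merges spot fluorescence near 667 nm with spot signal-to-noise ratio.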 Particulars: higher = more signal.
Test [8] concerns Noggin (protein binding on small-molecule microarray). Briefly: Noggin binders on small-molecule microarray, primary screen, biochemical, 635/667 nm fluorescence (AID 1095).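 Further: score merges 667 nm feature fluorescence with signal to noise over triplicate slides.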 Particulars: 635 nm fluorescence, higher = more signal.
Test [9] has as its target Neurogenic locus notch homolog protein 3 (Homo sapiens) (UniProt Q9UM47). Kind of test: NOTCH3 binders on small-molecule microarray, primary screen, biochemical, 635/667 nm fluorescence (AID 1096). The settings on record: NOTCH3 binding, 635 nm fluorescence, higher = more signal.
Test [10] can be described thus: small-molecule microarray binders of probe aEGFR, primary screen, biochemical, biotinylated probe, 635/667 nm fluorescence (AID 1097).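 Further: probe is a biotinylated anti-EGFR antibody binding compounds printed on slides; score combines fluorescence near 667 nm and signal to noise of each spot.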 Particulars: higher = more signal.
Test [11] relates to Plasmodium falciparum Sir2 (PF13_0152, Sir2A). Kind of test: pfSir2 binders on small-molecule microarrays, primary screen, biochemical, small-molecule microarray, 635 nm fluorescence (AID 1098).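 Further: score merges spot fluorescence intensity with its signal-to-noise ratio.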 Particulars: small-molecule microarray binding, fluorescence 635 nm; higher = more signal.
A short description of test [12]: small-molecule microarray binders of probe aDKK1, primary screen, biochemical, biotinylated probe, 635/667 nm fluorescence (AID 1099).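 Further: score merges 667nm spot fluorescence with signal to noise across triplicate slides; reference of the scale not given here.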 The settings on record: higher = more signal.
Test [13] is described as follows: small-molecule microarray binders of probe aCHRDL2, primary screen, biochemical, biotinylated probe, 635/667 nm fluorescence (AID 1100). Particulars: higher = more signal.
Test [14] can be described thus: splicing luciferase reporter signal modulators, primary screen, spliceosome inhibition project, cell-based, HEK293, splice +/- reporter (AID 1101).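 Further: HEK293 cells carrying a splicing-competent luciferase reporter gene; test concentration not given here.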 The settings on record: luminescence, 24 h, higher = more signal, called active from +8 up or from −8 down. For orientation: Reporter assays use an easily measured gene product as a stand-in for the process of interest.
The target of test [15] is Fibroblast growth factor 10 (Homo sapiens) (UniProt O15520). Briefly: FGF10 binders on small-molecule microarrays, primary screen, biochemical, small-molecule microarray, 635 nm fluorescence (AID 1102). The settings on record: FGF10 binding, fluorescence 635 nm, higher = more signal.
The test system of test [16] is glycogen synthase kinase-3 (GSK3A per assay name; protocol says GSK3B). Briefly: GSK3 binders on small-molecule microarrays, primary screen, biochemical, small-molecule microarray, 635 nm fluorescence, GSK3A (AID 1103). Further: the record names both GSK3A and GSK3B. The settings on record: small-molecule microarray binding, fluorescence 635 nm; higher = more signal.
Test [17] has as its target Epidermal growth factor receptor (Homo sapiens) (UniProt P00533). Kind of test: EGFR binders on small-molecule microarrays, primary screen, biochemical, small-molecule microarray, 635 nm fluorescence (AID 1104).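 Further: score merges 667 nm emission intensity with spot signal to noise over triplicate slides.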 The settings on record: EGFR binding, higher = more signal.
The target of test [18] is Follistatin-related protein 3 (Homo sapiens) (UniProt O95633). Briefly: FSTL3 binders on small-molecule microarrays, primary screen, biochemical, small-molecule microarray, 635 nm fluorescence (AID 1105).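 Further: score merges emission near 667 nm and signal to noise per printed spot across three slides.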 Particulars: FSTL3 binding, higher = more signal.
Test [19] has as its target Dickkopf-related protein 1 (Homo sapiens) (UniProt O94907). Briefly: DKK1 binders on small-molecule microarrays, primary screen, biochemical, small-molecule microarray, 635 nm fluorescence scan (AID 1106).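 Further: score merges emission near 667 nm with signal to noise over three replicate slides.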 Particulars: DKK1 binding, higher = more signal.
For test [20], the system named is Inhibin beta A chain (activin A). Kind of test: INHBA (activin A) binders on microarrays, primary screen, biochemical, small-molecule microarray, 635 nm fluorescence scan (AID 1107).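 Further: mouse activin A protein probed at 4.33 µg/mL on printed slides; score merges bound-protein fluorescence near 667 nm with spot signal-to-noise.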 The settings on record: small-molecule microarray binding, higher = more signal.

Calls of active or inactive are those of the source.

Chain of Dickkopf-related protein 1 (Homo sapiens) (O94907 whole entry, looked up): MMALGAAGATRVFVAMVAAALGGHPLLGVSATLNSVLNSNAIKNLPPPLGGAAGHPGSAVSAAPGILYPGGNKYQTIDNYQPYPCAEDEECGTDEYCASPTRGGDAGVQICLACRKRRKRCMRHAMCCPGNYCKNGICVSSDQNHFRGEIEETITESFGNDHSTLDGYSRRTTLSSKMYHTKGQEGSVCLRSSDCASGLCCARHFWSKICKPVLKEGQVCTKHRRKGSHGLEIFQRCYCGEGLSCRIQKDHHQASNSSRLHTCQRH
Chain of Torsin-1A-interacting protein 2 (Homo sapiens) (Q8NFQ8 whole entry, looked up): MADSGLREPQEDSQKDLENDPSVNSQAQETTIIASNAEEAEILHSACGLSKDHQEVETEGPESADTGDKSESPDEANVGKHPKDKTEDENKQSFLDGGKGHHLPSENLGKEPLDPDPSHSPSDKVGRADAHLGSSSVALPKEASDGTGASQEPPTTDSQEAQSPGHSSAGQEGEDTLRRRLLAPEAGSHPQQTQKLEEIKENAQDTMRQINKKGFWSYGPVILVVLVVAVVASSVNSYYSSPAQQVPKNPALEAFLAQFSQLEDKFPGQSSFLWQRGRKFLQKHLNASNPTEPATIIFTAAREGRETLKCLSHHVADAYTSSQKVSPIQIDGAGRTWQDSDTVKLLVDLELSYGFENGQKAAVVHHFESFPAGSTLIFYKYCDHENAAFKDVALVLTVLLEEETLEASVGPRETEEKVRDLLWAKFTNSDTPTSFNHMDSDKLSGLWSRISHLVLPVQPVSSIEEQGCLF
Chain of Epidermal growth factor receptor (Homo sapiens) (P00533 whole entry, looked up): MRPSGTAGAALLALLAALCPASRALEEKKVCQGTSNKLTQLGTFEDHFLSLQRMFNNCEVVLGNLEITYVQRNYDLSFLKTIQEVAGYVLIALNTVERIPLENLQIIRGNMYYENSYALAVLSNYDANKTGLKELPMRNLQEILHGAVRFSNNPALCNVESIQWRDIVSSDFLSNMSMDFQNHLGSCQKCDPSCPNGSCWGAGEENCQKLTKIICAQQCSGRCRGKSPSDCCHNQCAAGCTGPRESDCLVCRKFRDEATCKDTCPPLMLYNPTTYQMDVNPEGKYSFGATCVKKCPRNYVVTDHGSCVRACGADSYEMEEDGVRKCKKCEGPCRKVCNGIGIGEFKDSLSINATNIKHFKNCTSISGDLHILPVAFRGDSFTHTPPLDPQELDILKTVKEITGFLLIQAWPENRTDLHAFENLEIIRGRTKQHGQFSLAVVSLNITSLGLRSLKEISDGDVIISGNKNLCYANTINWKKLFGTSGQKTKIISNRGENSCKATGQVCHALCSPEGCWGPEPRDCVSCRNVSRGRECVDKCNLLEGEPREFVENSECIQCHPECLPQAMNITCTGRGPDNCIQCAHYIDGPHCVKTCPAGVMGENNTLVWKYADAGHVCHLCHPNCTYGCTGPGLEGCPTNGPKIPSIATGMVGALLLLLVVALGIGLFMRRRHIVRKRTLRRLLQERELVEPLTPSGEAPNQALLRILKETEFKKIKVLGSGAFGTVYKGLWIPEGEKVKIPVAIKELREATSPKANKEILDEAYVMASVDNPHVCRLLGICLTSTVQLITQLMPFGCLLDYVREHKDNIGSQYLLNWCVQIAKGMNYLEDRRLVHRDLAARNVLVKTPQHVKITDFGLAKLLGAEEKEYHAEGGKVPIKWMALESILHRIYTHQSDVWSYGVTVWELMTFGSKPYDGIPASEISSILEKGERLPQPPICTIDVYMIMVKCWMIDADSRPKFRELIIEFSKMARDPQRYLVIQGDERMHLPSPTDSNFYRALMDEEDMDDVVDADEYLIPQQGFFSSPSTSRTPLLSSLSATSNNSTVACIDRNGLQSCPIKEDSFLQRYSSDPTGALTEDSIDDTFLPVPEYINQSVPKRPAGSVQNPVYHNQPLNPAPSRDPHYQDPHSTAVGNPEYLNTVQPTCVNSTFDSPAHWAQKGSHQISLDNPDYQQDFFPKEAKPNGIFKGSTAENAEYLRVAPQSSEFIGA
Chain of Fibroblast growth factor 10 (Homo sapiens) (O15520 whole entry, looked up): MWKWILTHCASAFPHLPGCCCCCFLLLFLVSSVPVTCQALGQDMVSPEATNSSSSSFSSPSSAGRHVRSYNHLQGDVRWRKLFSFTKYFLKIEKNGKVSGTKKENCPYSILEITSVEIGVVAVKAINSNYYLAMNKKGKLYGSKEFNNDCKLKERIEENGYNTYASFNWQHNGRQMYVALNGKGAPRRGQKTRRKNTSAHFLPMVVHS
Chain of Follistatin-related protein 3 (Homo sapiens) (O95633 whole entry, looked up): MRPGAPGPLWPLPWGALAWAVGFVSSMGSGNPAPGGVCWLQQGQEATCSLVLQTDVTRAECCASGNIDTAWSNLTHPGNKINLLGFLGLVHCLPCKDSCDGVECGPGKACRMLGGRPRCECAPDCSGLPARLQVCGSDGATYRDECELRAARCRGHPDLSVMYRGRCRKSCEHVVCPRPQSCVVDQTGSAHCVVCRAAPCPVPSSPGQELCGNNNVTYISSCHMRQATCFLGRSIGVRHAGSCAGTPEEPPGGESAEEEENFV
Chain of Neurogenic locus notch homolog protein 3 (Homo sapiens) (Q9UM47 whole entry, looked up): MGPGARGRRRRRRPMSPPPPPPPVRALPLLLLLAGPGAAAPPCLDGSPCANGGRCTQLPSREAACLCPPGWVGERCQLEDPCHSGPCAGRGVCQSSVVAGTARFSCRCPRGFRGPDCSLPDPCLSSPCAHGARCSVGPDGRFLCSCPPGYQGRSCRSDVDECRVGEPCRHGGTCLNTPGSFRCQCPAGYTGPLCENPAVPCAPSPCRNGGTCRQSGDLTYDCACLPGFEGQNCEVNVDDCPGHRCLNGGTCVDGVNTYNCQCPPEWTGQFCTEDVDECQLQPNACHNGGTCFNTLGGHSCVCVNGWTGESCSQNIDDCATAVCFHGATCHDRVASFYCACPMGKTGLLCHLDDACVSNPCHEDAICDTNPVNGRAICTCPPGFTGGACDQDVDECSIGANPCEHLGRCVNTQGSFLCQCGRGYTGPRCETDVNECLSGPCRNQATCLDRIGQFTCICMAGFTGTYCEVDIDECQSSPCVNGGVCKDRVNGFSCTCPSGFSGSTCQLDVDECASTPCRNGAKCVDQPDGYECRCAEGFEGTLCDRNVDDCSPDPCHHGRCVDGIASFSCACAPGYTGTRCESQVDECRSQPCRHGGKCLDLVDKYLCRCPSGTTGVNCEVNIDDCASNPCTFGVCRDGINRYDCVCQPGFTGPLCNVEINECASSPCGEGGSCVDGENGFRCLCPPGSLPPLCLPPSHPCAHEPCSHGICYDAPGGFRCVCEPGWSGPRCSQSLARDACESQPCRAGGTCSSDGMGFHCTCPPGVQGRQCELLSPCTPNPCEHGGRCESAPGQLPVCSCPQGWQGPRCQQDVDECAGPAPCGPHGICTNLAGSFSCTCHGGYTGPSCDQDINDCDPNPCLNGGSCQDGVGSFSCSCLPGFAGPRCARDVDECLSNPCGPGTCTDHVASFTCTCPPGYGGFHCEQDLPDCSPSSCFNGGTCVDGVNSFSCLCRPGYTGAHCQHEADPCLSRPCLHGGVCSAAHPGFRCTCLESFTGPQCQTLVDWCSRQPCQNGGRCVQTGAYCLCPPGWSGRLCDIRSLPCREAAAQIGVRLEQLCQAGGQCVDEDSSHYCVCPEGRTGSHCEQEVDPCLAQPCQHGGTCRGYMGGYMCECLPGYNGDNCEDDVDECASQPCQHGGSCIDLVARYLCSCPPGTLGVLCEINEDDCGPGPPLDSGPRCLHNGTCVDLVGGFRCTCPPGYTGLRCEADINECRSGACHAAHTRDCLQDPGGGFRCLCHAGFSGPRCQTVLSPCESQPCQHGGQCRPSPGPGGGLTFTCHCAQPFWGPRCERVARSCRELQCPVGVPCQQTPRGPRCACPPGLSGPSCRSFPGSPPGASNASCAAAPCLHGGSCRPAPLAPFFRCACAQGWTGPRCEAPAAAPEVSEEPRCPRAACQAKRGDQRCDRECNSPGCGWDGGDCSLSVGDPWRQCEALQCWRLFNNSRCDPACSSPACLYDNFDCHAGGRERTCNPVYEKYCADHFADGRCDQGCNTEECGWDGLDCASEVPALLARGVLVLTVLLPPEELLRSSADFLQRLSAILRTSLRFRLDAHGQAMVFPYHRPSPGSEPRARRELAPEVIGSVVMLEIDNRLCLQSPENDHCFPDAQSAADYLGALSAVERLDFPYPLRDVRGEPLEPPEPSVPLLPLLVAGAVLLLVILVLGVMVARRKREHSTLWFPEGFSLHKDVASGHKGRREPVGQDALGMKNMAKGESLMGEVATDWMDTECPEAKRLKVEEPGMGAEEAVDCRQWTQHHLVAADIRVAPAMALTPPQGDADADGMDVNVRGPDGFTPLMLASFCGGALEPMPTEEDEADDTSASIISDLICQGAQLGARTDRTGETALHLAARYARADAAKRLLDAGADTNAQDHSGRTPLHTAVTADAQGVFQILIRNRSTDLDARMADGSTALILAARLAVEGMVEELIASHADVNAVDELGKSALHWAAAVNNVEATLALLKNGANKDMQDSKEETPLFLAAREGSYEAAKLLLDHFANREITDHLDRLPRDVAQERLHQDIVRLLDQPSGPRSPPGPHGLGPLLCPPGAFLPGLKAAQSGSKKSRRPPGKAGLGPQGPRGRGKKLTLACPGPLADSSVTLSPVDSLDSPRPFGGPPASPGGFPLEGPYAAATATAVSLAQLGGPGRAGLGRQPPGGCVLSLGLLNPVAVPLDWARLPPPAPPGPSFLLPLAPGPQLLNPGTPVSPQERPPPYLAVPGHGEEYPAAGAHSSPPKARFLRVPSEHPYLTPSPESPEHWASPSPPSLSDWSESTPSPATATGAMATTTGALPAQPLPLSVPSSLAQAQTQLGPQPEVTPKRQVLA

As for `CC(C)C[C@@H]1NC(=O)[C@H](CC(C)C)NC(=O)[C@@]23C(=O)N[C@@H](Cc4ccccc4)C2[C@H](C)[C@@]2(C)O[C@H]2C3/C=C/CC/C=C/CNC1=O` (stereo not given in full), the composite z-score was 1.54 in test [1]; 2.01 in [5]; -0.26 in test [7]; 0.413 in test [8]; 1.08 in test [9]; -0.0697 in test [10]. Moreover, the composite z-score is 1.05 in test [11]; -0.233 in [12]; -0.406 in test [13]; 0.707 in test [15]; 0.516 in test [16]; 0.543 in [17]. Also, the composite z-score in test [18] stood at 0.998; in [19], 1.19; in test [20], 1.38. For the same molecule, the z-score in [2] was -0.833 (inactive); in test [3], -2.66 (inactive); in test [4], -1.74 (inactive); in [6], 0.194 (inactive); in test [14] it was -0.218 (inactive).
In the case of `COCCOC(=O)N1C(=O)[C@@]2(c3cc(C#CC4(O)CCCCCC4)ccc31)[C@H](C(=O)N1CCCCCCC1)[C@H]1C(=O)O[C@H](c3ccccc3)[C@H](c3ccccc3)N1[C@@H]2c1ccc(O)cc1`, the composite z-score in test [1] is 1.56; in test [5], 2.86; in test [7] it was 0.873; in test [8] it was 0.906; in test [9], 0.995; in test [10], 0.67. Also, the composite z-score in test [11] was 1.26; in test [12] it was 2.22; in test [13] it was 1.55; in test [15], 0.808; in [16] it was 1.11; in test [17] it was 0.251. The composite z-score in test [18] turned out to be 1.34; in [19] it was 0.716; in test [20], 1.89. Further, the z-score was -0.971 (inactive) in [2]; -1.1 (inactive) in test [3]; 0.772 (inactive) in [4]; 2.34 (inactive) in [6]; -0.0148 (inactive) in test [14].
`O=C1OCCC/C=C\[C@H]2OC34C=CCN(CCN5CCOCC5)C(=O)[C@H]3N(CCCCCO)C(=O)[C@@H]4C12` (stereo not given in full): the composite z-score in test [1] was -0.706; in [5], -0.701; in [7] it was -0.221; in [8], -0.987; in [9], 0.0233; in test [10], -0.281. Moreover, the composite z-score in test [11] is 1.52; in test [12], -0.413; in test [13], -0.0252; in test [15], -0.81; in test [16], -0.188; in test [17], -1.33. Moreover, the composite z-score in [18] was -0.762; in [19], -0.333; in test [20], 0.966. Moreover, the z-score in [2] is -0.114 (inactive); in test [3] it was -0.359 (inactive); in [4], -0.824 (inactive); in test [6] it was -0.763 (inactive); in test [14] it was -0.755 (inactive).
With `COc1ccc(-c2cc3c(c(-c4ccccc4)n2)[Si](C(C)C)(C(C)C)O[C@H]3c2ccccc2)cn1`, the composite z-score was 1.11 in [1]; 0.965 in test [5]; -0.132 in test [7]; 0.47 in [8]; 0.596 in test [9]; 0.0215 in test [10]. In addition, the composite z-score in test [11] was -0.309; in [12], -0.0513; in [13], -0.131; in test [15] it was 0.22; in test [16], 0.176; in test [17], 0.0928. Also, the results for the composite z-score in test [18], in test [19] and in [20] were 0.352, 0.0263 and 0.605, respectively. Besides, the z-score is -0.136 (inactive) in test [2]; -0.572 (inactive) in test [3]; -0.0946 (inactive) in test [4]; -1.03 (inactive) in test [6]; 0.96 (inactive) in [14].
With `Cc1ccc(S[C@]2(C(=O)NCCN3CCOCC3)CC(=O)N(C3Cc4ccccc4C3)[C@@H]2c2ccc(CO)cc2I)cc1`, the composite z-score was 1.01 in test [1]; 1.96 in test [5]; 0.366 in test [7]; -1.62 in test [8]; -0.484 in test [9]; -0.204 in test [10]. For the same molecule, the composite z-score in [11] was 1.84; in test [12] it was 0.696; in [13], 1.18; in [15] it was -0.303; in test [16] it was -0.909; in test [17], -1.65. The composite z-score in test [18] was -0.359; in [19] it was -0.408; in test [20], 0.72. In addition, the z-score is -2.08 (inactive) in [2]; -5.05 (inactive) in test [3]; 0.401 (inactive) in [4]; 1.75 (inactive) in test [6]; -1.16 (inactive) in [14].
Regarding `C=CCNC(=O)[C@H]1[C@@H]2C(=O)O[C@@H](c3ccccc3)[C@@H](c3ccccc3)N2[C@@H](c2ccccc2OCCO)[C@]12C(=O)N(C(=O)OCCOC)c1ccc(C#CCC(C(=O)OC)C(=O)OC)cc12`, the composite z-score in test [1] stood at 1.55; in test [5], 2.97; in [7], 0.0757; in [8], 1.15; in test [9] it was 1.03; in test [10], 0.0343. The composite z-score was 1.1 in test [11]; 0.572 in test [12]; 0.155 in test [13]; 0.541 in test [15]; 1.29 in [16]; 0.328 in test [17]. The composite z-score was 0.919 in test [18], 0.271 in [19] and 0.641 in [20]. The z-score was 0.759 (inactive) in [2]; -1.68 (inactive) in [3]; 5.51 (inactive) in test [4]; 3.27 (inactive) in [6]; -1.69 (inactive) in [14].
In the case of `CCCC=C(CCC)[C@@H](NS(=O)(=O)c1cccc(C(F)(F)F)c1)c1ccc(C(=O)OC)cc1`, the composite z-score in [1] was 0.133; in [5] it was 0.468; in [7], 1.06; in test [8], 1.3; in test [9] it was 0.0083; in test [10], 0.912. Moreover, the composite z-score was 0.935 in test [11]; 1.55 in test [12]; 1.06 in test [13]; -0.67 in test [15]; 0.37 in test [16]; -1.1 in [17]. Further, the composite z-score in test [18] was -0.271; in test [19], -0.553; in test [20] it was -0.507. Also, the z-score was 0.483 (inactive) in [2]; 0.441 (inactive) in test [3]; -0.182 (inactive) in test [4]; -0.228 (inactive) in [6]; -0.489 (inactive) in test [14].
With `C=CC[C@]1(C(=O)O)N=C(c2ccc(OCCCO)cc2)O[C@H]1c1ccccc1`, the composite z-score in test [1] is 0.707; in test [5] it was 3.29; in test [7], -0.0199; in test [8], -1.1; in [9], -0.888; in test [10] it was -0.0936. Also, the composite z-score in [11] was 1.43; in test [12], 0.518; in test [13] it was 0.838; in test [15], -0.0023; in test [16] it was -0.517; in [17], -1.13. For the same molecule, the composite z-score in test [18] was -1.02; in [19], -0.968; in [20], 0.654. Also, the z-score in test [2] is -0.435 (inactive); in test [3] it was -2.83 (inactive); in [4] it was -1.08 (inactive); in [6], 0.597 (inactive); in test [14] it was -0.893 (inactive).
Regarding `CC(C)[Si](OCCCNS(=O)(=O)c1ccc(Br)cc1)(C(C)C)C(C)C`, the composite z-score in test [1] was determined as 0.807; in [5] it was 0.716; in test [7], 0.0278; in [8], 0.578; in [9], 1.11; in test [10] it was 0.0298. For the same molecule, the composite z-score was determined as 0.373 in test [11]; 0.526 in test [12]; 0.0951 in [13]; 0.831 in [15]; 1.18 in [16]; 0.742 in [17]. The composite z-score in [18] was 0.753; in [19], 0.673; in test [20] it was -0.415. Further, the z-score was -4.21 (inactive) in [2]; -3.02 (inactive) in [3]; -1.86 (inactive) in test [4]; 3.1 (inactive) in test [6]; -0.619 (inactive) in test [14].

The values above are taken from PubChem BioAssay.
